Results from PubChem BioAssay AID686979 (National Center for Advancing Translational Sciences (NCATS), 2013).
About 50,000 (12%) of roughly 420,000 compounds were called active. Entries that show only a call come without a potency. Inconclusive results (about 26%) are left out. Calls come from the whole dose curve; as a rule, active = well fitted inhibition curve with a large enough effect; inconclusive = small, poorly fitted or top-dose-only effect; inactive = flat fitted curve, though single readings scatter. For the sample, actives were picked, then their nearest neighbours and some compounds at random.

assay: qHTS for Inhibitors of human tyrosyl-DNA phosphodiesterase 1 (TDP1): qHTS in cells in presence of CPT; details: chicken DT40 Tdp1-/-;hTDP1 cells + 20 nM CPT, ATP luminescence, 48 h; series mostly up to 46.2 µM; note: nearly all actives have a fitted effect of over 55% in size
Outline: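 Chicken DT40 Tdp1-/- cells stably complemented with human TDP1 were seeded at 400 cells/well in medium containing 20 nM camptothecin, exposed to pin-transferred compounds, and grown at 37 °C for at least 48 hr. Viability was read as ATP luminescence.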
Potency is the fitted concentration of half-maximal effect.

SMILES | Potency
Cc1ccc(N(C(=O)c2ccc(CN3CCOCC3)o2)C(C(=O)NCCC(C)C)c2cccs2)c(C)c1 (configuration not stated) | inactive
Cc1cc2cc(CNC(=O)c3ccc(S(=O)(=O)N4CCOCC4)cc3)ccc2[nH]1 | inactive
Cc1ccccc1-c1nc(CS(=O)(=O)CC(=O)NC(C)c2ccccc2)c(C)o1 (configuration not stated) | 16.4 µM (active)
COc1cc(OC)cc(C(=O)OCC(=O)Nc2ccc(F)cc2F)c1 | inactive
CCCCN(C(=O)CSCC(=O)Nc1ccc(OC)cc1)c1c(N)n(CCC)c(=O)[nH]c1=O | inactive
CC(C)c1cc(NCc2ccccn2)n2c(nc3ccccc32)c1C#N | 5.8 µM (active)
O=c1[nH]nc(SCCS(=O)(=O)c2ccc(F)cc2)n1-c1ccccc1C(F)(F)F | 23.1 µM (active)
CNc1cncc(-c2ccc(NS(C)(=O)=O)cc2)n1 | 2.91 µM (active)
COc1ccc(-c2cc(C(F)(F)F)nc(NCc3cccnc3)n2)cc1 | inactive
CCCCN(CC)CCCNC(=O)CS(=O)(=O)Cc1nc(-c2cccc(OC)c2)oc1C | inactive
COc1ccc(OC)c2[nH]c(=O)c(CCNC(=O)C(C)(C)C)cc12 | inactive
O=C1CS(=O)CN1c1ccc(Oc2ccccc2)cc1 (configuration not stated) | inactive
O=C(/C=C/c1ccc(F)cc1)NCCNC(=O)/C=C/c1ccc(F)cc1 | inactive
O=C(Nc1cccc(NC(=O)c2ccccc2[N+](=O)[O-])c1)c1ccccc1Cl | inactive
COc1ccc(CNC(=O)CCCn2nc(C)c([N+](=O)[O-])c2C)cc1 | inactive
COc1ccccc1CNc1ncncc1-c1cccc(NS(C)(=O)=O)c1 | inactive
CCC(O)CNc1nc(-n2nc(C)cc2C)nc2sc3c(c12)CC(C)(C)OC3 (configuration not stated) | 11.6 µM (active)
CC(=O)N(C)c1ccc(NC(=O)Nc2cccc3ccccc23)cc1 | inactive
c1ccc(CC2CCN(c3nc4ccccc4n4cnnc34)CC2)cc1 | inactive
C=CCOC(=O)C1=C[C@H](c2ccc(Br)cc2)C[C@H](OCCCCO)O1 | inactive
O=c1[nH]cnc(O)c1C(c1ccc(F)cc1)c1c(O)nc[nH]c1=O | inactive
O=C(N/N=C/c1ccsc1)c1cc(O)cc(O)c1 | inactive
O=C(c1cn2ccccc2n1)N1CCc2c([nH]c3ccccc23)C1c1ccccn1 (configuration not stated) | inactive
CC(OC(=O)c1ccc(-n2cnnn2)cc1)C(=O)NCc1ccccc1 (configuration not stated) | inactive
Cc1cc(C)cc(C(=O)NC2C(=O)N3C(C(=O)O)=C(CSc4nnc(C)s4)CSC23)c1 (configuration not stated) | inactive
COC(=O)C1=C(O)/C(=C/c2ccc(OCC(=O)Nc3ccccc3)cc2)N=C1C | inactive

SMILES | Potency
COC(=O)[C@]12CCCCC=C1N(Cc1ccc3c(c1)OCO3)C(=O)[C@H](CC(=O)N1CCOCC1)C2 | inactive
O=C(CN1CCN(c2ccccc2O)CC1)NC(=O)NCc1ccccc1 | inactive
Cc1[nH]c(C)c(S(=O)(=O)N2CCN(c3cccc(C(F)(F)F)c3)CC2)c1C(=O)N1CCCC1 | 18.4 µM (active)
Cn1c(-c2ccc(C(F)(F)F)cc2)cc2onc(-c3ccccc3)c2c1=O | inactive
Cc1cc(C)n(-c2cc(Oc3ccccc3)ncn2)n1 | inactive
O=C(O)c1ccc(NC(=O)c2ccc(COc3ccc(Cl)cc3)o2)cc1 | inactive
Cc1nc2ccccc2c(=O)n1NC(=O)c1ccccc1 | inactive
COc1ccc(Nc2ccc3ccccc3c2)cc1 | inactive
Cc1c(C(=O)NC(C)C2CC3CCC2C3)cccc1[N+](=O)[O-] (configuration not stated) | inactive
CCCN1C(=O)C(O)(CC(=O)c2ccc(CC)cc2)c2cc(Br)ccc21 (configuration not stated) | 7.31 µM (active)
Clc1ccc(N/N=C/c2cccs2)nn1 | inactive
COc1ccc(S(=O)(=O)N2CCOCC2)cc1NC(=O)Cc1coc2cc(C)ccc12 | inactive
Cc1ccc(CSc2nnc(-c3cnccn3)n2C)cc1 | inactive
COc1cc(NC(=O)c2ccc(-c3csc(C)n3)cc2)c(OC)cc1Cl | inactive
COc1cccc(-n2cc(C(=O)O)c3ccccc3c2=O)c1 | inactive
CC1(C)CC2CC(C)(CN2c2ncnc3ccc(Br)cc23)C1 (configuration not stated) | 5.17 µM (active)
O=C(CSc1nc(-c2ccco2)cc(C(F)(F)F)n1)N1CCc2ccccc2C1 | inactive
Oc1cccc(CCc2ccccn2)c1 | inactive
O=C(CCc1ccccc1)Nc1ccnn1C1CCN(Cc2ccc(OCCO)cc2)CC1 | inactive
O=S(=O)(c1cccc(-c2nnc3n2CCCCC3)c1)N1CCOCC1 | inactive
CC(=O)NS(=O)(=O)c1ccc2c(c1)Cc1cc(S(=O)(=O)NC(C)=O)ccc1-2 | inactive
Fc1ccc(COc2cccc(-c3n[nH]c(=S)o3)c2)cc1 | inactive
COC(=O)c1c(NC(=O)C(=O)N2CCCCC2)sc2c1CC(C)(C)OC2 | inactive
O=C(c1ccc(F)cc1)c1cn(Cc2ccc(F)cc2)c2cc3c(cc2c1=O)OCCO3 | inactive
CCOc1c(Br)cc(/C=C2\C(=O)N(CCC#N)N=C2C)cc1OC | 20.6 µM (active)
Cc1ccc(/C=N/NC(=S)NC2CCCCC2)o1 | 14.6 µM (active)

SMILES | Potency
Cc1ccc(SCC(=O)Nc2ccc3oc(-c4ccccc4C)nc3c2)cc1 | inactive
COc1ccc(CCC(=O)NCCc2csc(-c3ccc(Cl)cc3)n2)cc1 | 23.1 µM (active)
CCn1cc(C(=O)NCCC(=O)NCCO)c(=O)c2cc3c(cc21)OCO3 | inactive
COCCNC(=O)c1onc(CSc2cccc(C)c2)c1C(=O)O | inactive
Cn1nc(C(F)(F)F)c(C(=O)Nc2cccc(C(F)(F)F)c2)c1SCc1ccc(Cl)cc1 | 16.4 µM (active)
CC1=CC(C)(C)NC(=S)N1NC(=O)c1ccccc1Cl | inactive
C=CCNC(=S)/N=c1/ccccn1Cc1ccccc1 | 7.31 µM (active)
CSc1ccc(NC(=O)Cn2nnnc2-c2ccccc2F)cc1 | inactive
CCn1c(SCC(=O)N2CCCC2=O)nc2ccccc21 | inactive
CCS(=O)(=O)N1Cc2ccccc2CC1C(=O)Nc1ccc(OC)cc1OC (configuration not stated) | inactive
C[C@@H]1CN([C@H](C)CO)C(=O)c2cc(Br)cnc2O[C@@H]1CN(C)Cc1cncnc1 | inactive
COc1ccc(C(=O)Nc2ccccc2C(=O)N/N=C/c2ccc(O)c(OC)c2)cc1 | 16.4 µM (active)
CCN(CC)S(=O)(=O)c1ccc(N(C)Cc2cccc(OC)c2OC)nc1 | 23.1 µM (active)
CSc1ncnc2c1ncn2CCCNCC(C)c1ccccc1 (configuration not stated) | inactive
COc1ccc(-c2noc(COc3ccc(Cl)c(C)c3)n2)cc1 | inactive
CCOC(=O)c1cccc(NS(=O)(=O)c2cc(-c3cnc(C)o3)ccc2OC)c1 | 10.3 µM (active)
Cc1ccc(CN(C(=O)c2ccccc2[N+](=O)[O-])c2ccccn2)cc1 | 11.6 µM (active)
CC(=O)Oc1ccc(-c2nc3c(C)cccc3c(=O)o2)cc1 | inactive
CNC(=O)C(=O)N/N=C/c1ccccn1 | inactive
CC1(C)Cc2ccccc2-c2c[nH]c(=O)n21 | inactive
COc1ccc(NC(=O)c2sc3nc(-c4cc5cccc(OC)c5oc4=O)[nH]c(=O)c3c2C)cc1 | inactive
COc1ccc(CCNS(=O)(=O)c2ccc(Cl)s2)cc1OC | inactive
Cc1nn(C)c(C)c1S(=O)(=O)N1CCC(CO)(Cc2ccc(Cl)cc2)CC1 | inactive
CC1Cn2c(nnc2-c2cccs2)S1 (configuration not stated) | inactive
CCOC(=O)c1ccc(-c2ccc(/C=C(\C#N)C(=O)Nc3ccc(C)cc3)o2)cc1 | 9.2 µM (active)
O=C(Nc1cccc(Cl)c1N1CCOCC1)c1cccnc1 | inactive

SMILES | Potency
Cc1ccc(NC(=O)Cc2nc(COC(=O)C(C)NS(=O)(=O)c3ccc(C)cc3)cs2)cc1 (configuration not stated) | inactive
CC(C)CCN1CCN=C1N(C)C | inactive
CC(=O)NCCn1c(SCC(=O)Nc2ccc(C)cc2)nc2ccccc2c1=O | inactive
COc1ccccc1-n1c(CNC(=O)c2ccccc2)nnc1SCC(=O)Nc1nnc(C)s1 | inactive
CCC(C)(C)NC(=O)CN(C(=O)CCC(=O)Nc1cc(C)ccn1)c1ccc2c(c1)OCCO2 | inactive
S=C(Cc1ccc(Cl)cc1)N1CCOCC1 | inactive
CC1CCN(Cc2nc(-c3ccc(Cl)cc3)no2)CC1 | inactive
COc1cc(NC(=O)c2nn(-c3ccc(C)cc3)c(=O)c3c2c2ccccc2n3C)cc(OC)c1OC | inactive
CC(C)c1c(C(=O)N/N=C/c2ccc(-c3ccccc3)cc2)nnn1-c1nonc1N | inactive
CN(Cc1ccccc1)C(=O)c1cc2c(=O)n(C)c3ccccc3c2s1 | inactive
CCOC(=O)c1c(NC(=O)CN2C(=O)NC3(CCC(C)CC3)C2=O)sc(C)c1CC (configuration not stated) | inactive
Cc1noc(C)c1COc1ccccc1C(=O)N(C)CC(=O)Nc1cccc(F)c1 | inactive
COc1ccc(N(CC(=O)N/N=C/c2cccc3c2OCCO3)S(=O)(=O)c2ccc(NC(C)=O)cc2)cc1 | inactive
CCC(C)CCN1CCN=C1N(C)C (configuration not stated) | inactive
O=C(NCc1ccc(F)cc1)c1cc(C2CCCCN2C(=O)C2CCCCC2)on1 (configuration not stated) | 18.4 µM (active)
COCCn1c(=O)c(CCc2ccccc2)nc2cnc(N3CCNCC3)nc21 | inactive
C=CCSc1ccc(S(=O)(=O)N2CCN(C)CC2)cn1 | inactive
COc1ccc(C)cc1N(C(=O)Cn1nnc(-c2ccc(C)o2)n1)C(C(=O)NC1CCCC1)c1ccncc1 (configuration not stated) | inactive
Cc1ccccc1C(=O)Nc1ccc(N2CCCCCC2)cc1 | 14.6 µM (active)
Cc1cc(C)c(C(N)=O)c(Cl)n1 | inactive
Cc1c(CCOC(=O)CC23CC4CC(CC(C)(C4)C2)C3)sc[n+]1Cc1ccc([N+](=O)[O-])cc1 | 18.4 µM (active)
COc1cccc(/C=C(/CC(=O)Nc2ccc(N3CCOCC3)cc2)c2nc3ccccc3s2)c1 | inactive
O=C(N/N=C/c1c[nH]c2ccccc12)c1ccccc1O | inactive
CSc1ccc(CN(C)CC(=O)NCc2ccc(F)cc2)cc1 | inactive
